According to PubChem BioAssay:
Activity calls are given as the source filed them.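 How the source made its calls, unless noted: active means fluorescence slope higher than the sample average by over 3 SD (cut at about -0.22 in these data, passing the limit was not always enough); inactive means the rest.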

How the values were obtained:
[1] = inhibitors of TNFa-induced NFkB p65 translocation, primary screen, imaging, HUVEC, MLSMR starter and 10KST1 sets (AID 438;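 active means inhibition above 20% together with a positive visual image hit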;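 further: compound added about 3h40 before a 20 min TNFalpha stimulation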;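 on inhibition: signal is the nuclear over cytoplasmic p65 intensity ratio per well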); settings: HUVEC TNFa-induced p65 nuclear translocation; cell count: measured here: nuclei count (cytotoxicity indicator), at 2.08 µM; inhibition: at 2 µM, stronger effect = higher value, 0% TNFa-plus-vehicle, 100% no-TNFa wells
[2] = inhibitors of mutant huntingtin aggregation, primary screen, imaging, exon1htt(103Q)mCFP cells, high-content imaging (AID 483;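 active means visual image review flags a hit and inhibition of aggregation exceeds 20%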;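 further: compound exposure lasted 3 days before fixation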;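 on nuclei count: percent of the per-plate median nuclei count of sample wells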); settings: exon1htt(103Q)mCFP cell line, aggregate imaging, at 2 µM; inhibition of aggregation: stronger effect = higher value; nuclei count: measured here: cell count, toxicity
[3] = inhibitors of E-selectin induction by TNFa, primary screen, imaging, HUVEC, immunofluorescence, MLSMR starter and 10KST1 sets (AID 487;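 active means visually confirmed hit in the image check and inhibition above 20%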;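 on inhibition: signal is fraction of cell area covered by stained E-selectin grains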;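 on nuclei count: 100% = median nuclei count of all wells on the same plate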); settings: HUVEC TNFalpha-induced E-selectin immunofluorescence imaging, at 2 µM; inhibition: stronger effect = higher value; nuclei count: measured here: cell number, toxicity
[4] = target: Voltage-gated potassium channel subunit beta-2 (Rattus norvegicus) (UniProt P62483); assay: KvBeta enzyme negative modulators, primary screen, biochemical, NADPH fluorescence (AID 622); settings: recombinant KvBeta, 4-cyanobenzaldehyde reduction, at 10 µM, stronger effect = higher value;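 further: slope of raw intensity against log time taken from 70 to 1610 s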
[5] = target: Voltage-gated potassium channel subunit beta-2 (Rattus norvegicus) (UniProt P62483); assay: KvBeta positive modulators, primary screen, biochemical, NADPH fluorescence (AID 623;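 active means NADPH fluorescence slope more negative than the mean of all samples by about 3 SD, 99.7% confidence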;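 further: fluorescence intensity change per second fitted from 20 to 320 s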); settings: Recombinant KvBeta, NADPH fluorescence decrease slope, 10 min; at 10 µM; stronger effect = lower value
[6] = target: Alpha-2C adrenergic receptor (Homo sapiens) (UniProt P18825); assay: modulators of alpha2C/GIRK thallium flux, primary screen, cell-based, HEK293 alpha2C/GIRK1/2 (AID 624;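 active means fluorescence slope after compound addition differing from the mean of all screened samples at 99.7% confidence, in either direction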;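 further: slope of fluorescence ratio to pre-addition baseline per second over 15 to 24 s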); settings: thallium flux BTC fluorescence, at 10 µM, actives lie on both sides
[7] = inhibitors of Sendai virus-induced IRF3 signaling, primary screen, TLR/RLR signaling modifier project, cell-based, Sendai virus stimulus, luciferase, 10K MLSCN set (AID 602276;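 active means inhibition at or above 50% at 10 µM; inactive means inhibition below 50%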;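 further: firefly luciferase from ISG56 promoter only with Renilla not read in this screen; 0% = Sendai virus plus DMSO and 100% = medium plus DMSO without virus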); settings: HEK293 RL24 IRF3 luciferase reporter, at 10 µM, stronger effect = higher value
[8] = inhibitors of poly I:C-induced TLR3 signaling, primary screen, cell-based, poly I:C stimulus, luciferase, 10K MLSCN set (AID 602277;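 active means inhibition of the reporter signal at or above 50%; inactive means inhibition below 50%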); settings: HEK293-TLR3 RL24 IRF3 luciferase reporter, at 10 µM, stronger effect = higher value

Sequence of Voltage-gated potassium channel subunit beta-2 (Rattus norvegicus) (P62483 whole entry, looked up): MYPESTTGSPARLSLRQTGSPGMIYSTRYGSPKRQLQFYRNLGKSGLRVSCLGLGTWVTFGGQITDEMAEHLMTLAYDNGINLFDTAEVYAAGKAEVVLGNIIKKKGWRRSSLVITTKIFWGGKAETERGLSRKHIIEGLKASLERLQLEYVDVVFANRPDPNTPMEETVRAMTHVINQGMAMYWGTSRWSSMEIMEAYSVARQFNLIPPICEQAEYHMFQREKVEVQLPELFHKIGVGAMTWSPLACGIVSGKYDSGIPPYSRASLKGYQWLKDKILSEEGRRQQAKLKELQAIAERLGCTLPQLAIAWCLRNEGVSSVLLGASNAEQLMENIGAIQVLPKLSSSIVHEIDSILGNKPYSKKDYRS
Sequence of Alpha-2C adrenergic receptor (Homo sapiens) (P18825 whole entry, looked up): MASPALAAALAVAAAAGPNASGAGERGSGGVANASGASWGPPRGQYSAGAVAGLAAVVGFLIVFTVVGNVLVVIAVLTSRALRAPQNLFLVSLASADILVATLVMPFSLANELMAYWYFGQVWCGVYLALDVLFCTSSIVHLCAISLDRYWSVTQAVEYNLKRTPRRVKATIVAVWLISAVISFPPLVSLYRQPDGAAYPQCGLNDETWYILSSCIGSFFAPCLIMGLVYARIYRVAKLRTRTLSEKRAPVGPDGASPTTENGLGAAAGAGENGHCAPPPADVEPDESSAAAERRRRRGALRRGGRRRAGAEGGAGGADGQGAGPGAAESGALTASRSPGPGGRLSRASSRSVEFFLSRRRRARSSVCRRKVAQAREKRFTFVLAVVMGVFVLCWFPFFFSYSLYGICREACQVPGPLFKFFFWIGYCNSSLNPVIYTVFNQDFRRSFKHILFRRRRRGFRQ

Row | SMILES | cell count [1] | inhibition [1] | inhibition of aggregation [2] | nuclei count [2] | inhibition [3] | nuclei count [3] | fluorescence slope [4] | NADPH fluorescence slope [5] | slope [6] | inhibition [7] | inhibition [8]
1 | CCCn1c(SCC(=O)Nc2ccccc2C(=O)OC)nc2c1c(=O)n(C)c(=O)n2C | 576 | -10.9% (inactive) | 20.6% (inactive) | 95.3% | -152% (inactive) | 84.8% | -0.395 (inactive) | -7.6e-05 (inactive) | 0.00511 (inactive) | 15.9% (inactive) | 13% (inactive)
2 | CCN(C(=O)c1cn(C)c(=O)c2cc(OC)c(OC)cc12)c1ccccc1C | 175 | 0.3% (inactive) | 12.8% (inactive) | 94.1% | -21.1% (inactive) | 114% | -0.59 (inactive) | -2.6e-05 (inactive) | 0.00574 (inactive) | 0.738% (inactive) | 16.5% (inactive)
3 | COc1ccc(N2C(=O)C(Cl)=C(N3CCCC3)C2=O)cc1 | 446 | 10.1% (inactive) | -0.8% (inactive) | 101% | 25.6% (inactive) | 100% | -0.29 (inactive) | -4.2e-05 (inactive) | 0.00536 (inactive) | -5.83% (inactive) | -8.61% (inactive)
4 | C=CCn1c(SCn2nnc3ccccc3c2=O)nnc1-c1ccc(Br)cc1 | 447 | -8.7% (inactive) | 6% (inactive) | 67.5% | -30.7% (inactive) | 110% | -0.328 (inactive) | -5.6e-05 (inactive) | 0.00508 (inactive) | -1.43% (inactive) | -21.1% (inactive)
5 | CC1CCC(NC(=O)C2(C)CCC(=O)N2Cc2cccnc2)CC1 (stereo not drawn) | 890 | -5.2% (inactive) | 18.3% (inactive) | 70.4% | -7.7% (inactive) | 101% | -0.598 (inactive) | -1.4e-05 (inactive) | 0.00748 (inactive) | 1.39% (inactive) | 32.6% (inactive)
6 | COc1cc2[nH]c(=O)c(C(=O)NCCCN3CCCCC3)c(O)c2cc1OC | 637 | -24.5% (inactive) | 6.2% (inactive) | 98.3% | 15.9% (inactive) | 108% | -0.583 (inactive) | -5.3e-05 (inactive) | 0.00574 (inactive) | -5.59% (inactive) | -9.38% (inactive)
7 | CCCOc1ccc(N2C(=O)CC(SCCN)C2=O)cc1 (stereo not drawn) | 428 | -8.7% (inactive) | -9.8% (inactive) | 116% | -48.7% (inactive) | 116% | -0.4 (inactive) | -1.8e-05 (inactive) | 0.00441 (inactive) | -37.6% (inactive) | -77.1% (inactive)
8 | COc1ccccc1N1C(=O)c2ccccc2NC1c1ccncc1 (stereo not drawn) | 427 | 5.6% (inactive) | -20.4% (inactive) | 103% | -456% (inactive) | 163% | -0.437 (inactive) | -0.000349 (inactive) | 0.00578 (inactive) | -1.3% (inactive) | 5.74% (inactive)
9 | COc1ccc(OC)c(C2C(C(=O)Nc3ccc(F)cc3)=C(C)Nc3nc(CCCO)nn32)c1 (stereo not drawn) | 666 | 7.1% (inactive) | -11.2% (inactive) | 117% | -44% (inactive) | 109% | -0.427 (inactive) | 8.4e-06 (inactive) | 0.00613 (inactive) | 0.814% (inactive) | 11.9% (inactive)
10 | O=C(CCS(=O)(=O)c1cccc2nonc12)Nc1cccc2c1CCCC2 | 500 | -1.9% (inactive) | -20.7% (inactive) | 109% | -14% (inactive) | 114% | -0.547 (inactive) | 1.6e-05 (inactive) | 0.00573 (inactive) | -1.97% (inactive) | 5.02% (inactive)
11 | COc1ccc(S(=O)(=O)N2CCCC2C(=O)Nc2ccc(C)cc2)cc1 (stereo not drawn) | 469 | 42.3% (active) | -25% (inactive) | 130% | -11.9% (inactive) | 73.3% | -0.498 (inactive) | -5.1e-05 (inactive) | 0.00758 (inactive) | 12.2% (inactive) | 7.96% (inactive)
12 | Cn1c(-c2ccccc2)cc(=O)c2ccccc21 | 419 | -3.8% (inactive) | 2.5% (inactive) | 92.7% | -39.8% (inactive) | 118% | -0.457 (inactive) | 3.9e-05 (inactive) | 0.00556 (inactive) | 9.11% (inactive) | 16.3% (inactive)
13 | Cc1nc2ccccc2c2c1C(=O)N(CCC1=CCCCC1)C2=O | 410 | 1.6% (inactive) | -3.7% (inactive) | 74.1% | -54.2% (inactive) | 108% | -0.407 (inactive) | -4.4e-05 (inactive) | 0.00396 (inactive) | 11.5% (inactive) | 42.1% (inactive)
14 | Cc1nn(C)c(C)c1S(=O)(=O)N1CCCC(C(=O)N2CCN(c3ccc(Cl)cc3)CC2)C1 (stereo not drawn) | 288 | -3.9% (inactive) | -45.6% (inactive) | 94.8% | -270% (inactive) | 85.9% | -0.591 (inactive) | -1.7e-05 (inactive) | 0.00589 (inactive) | 11.1% (inactive) | 11.6% (inactive)
15 | O=C(O)CCn1[nH]c(=O)ccc1=O | 172 | 6.8% (inactive) | 37% (active) | 67.3% | -3% (inactive) | 84.3% | -0.562 (inactive) | 1.7e-06 (inactive) | 0.0053 (inactive) | 21.4% (inactive) | 18% (inactive)
16 | CCOC(=O)NC1(NCc2ccccc2)Oc2ccccc2O1 | 606 | -12.3% (inactive) | 9.6% (inactive) | 95% | -140% (inactive) | 129% | -0.509 (inactive) | 9e-05 (inactive) | 0.00513 (inactive) | -5.13% (inactive) | -21.2% (inactive)
17 | CCOc1ccccc1-n1c(SCC(=O)NC2CCCC2)nnc1-c1ccoc1C | 588 | -9.5% (inactive) | 35.7% (inactive) | 77.1% | 83.6% (inactive) | 62.7% | -0.543 (inactive) | 1.9e-05 (inactive) | 0.00524 (inactive) | 1.09% (inactive) | 11.6% (inactive)
18 | COc1ccc(N2CCN(C(=O)c3c(-c4ccccc4)noc3C)CC2)cc1 | 650 | 1.1% (inactive) | -16% (inactive) | 90.4% | -7.4% (inactive) | 96% | -0.578 (inactive) | -3.3e-05 (inactive) | 0.00611 (inactive) | -19.4% (inactive) | -16.5% (inactive)
19 | CC(C)(C)OC(=O)NCCc1nnc(SCC(=O)c2ccc(Cl)cc2)o1 | 282 | -3.2% (inactive) | 36.8% (inactive) | 77.1% | -56.7% (inactive) | 85.4% | -0.495 (inactive) | 1.3e-05 (inactive) | 0.00407 (inactive) | 5.48% (inactive) | 34.1% (inactive)
20 | O=C(CSc1nnc(CNC(=O)c2c(F)cccc2Cl)o1)c1ccccc1 | 672 | -19.6% (inactive) | 40.1% (active) | 100% | -111% (inactive) | 123% | -0.406 (inactive) | -5.2e-05 (inactive) | 0.00534 (inactive) | 3.28% (inactive) | 18.3% (inactive)
21 | Cc1oc(-c2ccccc2F)nc1CS(=O)(=O)CC(=O)NCCCN1CCc2ccccc2C1 | 649 | 11% (inactive) | 16.1% (inactive) | 68.5% | 27.9% (inactive) | 108% | -0.508 (inactive) | -5.3e-07 (inactive) | 0.00532 (inactive) | 10.5% (inactive) | 18.8% (inactive)
22 | Cc1c(C(=O)NCCC2=CCCCC2)oc2ccc(S(=O)(=O)N3CCC4(CC3)OCCO4)cc12 | 643 | 10.9% (inactive) | -35% (inactive) | 113% | -42.7% (inactive) | 106% | -0.413 (inactive) | -5.5e-05 (inactive) | 0.00783 (inactive) | 16.2% (inactive) | 29.4% (inactive)
23 | CCCNS(=O)(=O)c1ccc(C(=O)NCC2CCCO2)cc1 (stereo not drawn) | 482 | 2.6% (inactive) | -16.7% (inactive) | 114% | -95.5% (inactive) | 114% | -0.529 (inactive) | -4.9e-05 (inactive) | 0.00794 (inactive) | 10.8% (inactive) | 20.7% (inactive)
24 | Cc1ccccc1-n1c(Cn2c(=O)sc3ccccc32)nnc1SCC(=O)N1CCCC1 | 652 | 8.7% (inactive) | 13.1% (inactive) | 112% | -36.1% (inactive) | 120% | -0.547 (inactive) | -3.9e-05 (inactive) | 0.00766 (inactive) | 12.7% (inactive) | 10.7% (inactive)
25 | CCCN1CCC(NC(=O)Nc2ccc(OC)c(OC)c2)CC1 | 308 | -0.5% (inactive) | 12.6% (inactive) | 87.5% | -43.3% (inactive) | 107% | -0.383 (inactive) | 1.9e-05 (inactive) | 0.00372 (inactive) | 9.89% (inactive) | 33.2% (inactive)
26 | CCN(CC)c1ccc(NC(=O)c2nc3nc(C)cc(C(F)F)n3n2)cc1 | 650 | -1.9% (inactive) | 14.6% (inactive) | 98.5% | -10.1% (inactive) | 114% | -0.535 (inactive) | -3.4e-05 (inactive) | 0.00747 (inactive) | 21.5% (inactive) | -6.45% (inactive)
27 | CCCCn1c(SCC(=O)Nc2cc(C)on2)nnc1-c1cccnc1 | 414 | -3.9% (inactive) | 1.7% (inactive) | 121% | -26.4% (inactive) | 123% | -0.00106 (inactive) | -3.1e-05 (inactive) | 0.00399 (inactive) | 11.3% (inactive) | 6.93% (inactive)
28 | COc1cccc(CNC(=O)Cn2c(=O)oc3ccccc32)c1OC | 603 | -4% (inactive) | 2.6% (inactive) | 59.7% | -16.3% (inactive) | 88.3% | -0.53 (inactive) | -3.1e-05 (inactive) | 0.00743 (inactive) | 11.8% (inactive) | 31% (inactive)
